We go through 13 compounds from PubChem BioAssay (NCI).

Test systems include NCI-H23 lung; NCI-H226 lung; NCI-H322M lung; HOP-62 NSCLC; NCI-H460 lung; HOP-92 NSCLC; NCI-H522 lung; A549/ATCC NSCLC; 786-0 renal; COLO 205 colon.
Holding throughout (test): NCI-60 one-dose screen, 48 h (100 = growth as untreated, 0 = no growth, -100 = all killed)
Holding throughout (conditions): 10 µM unless noted

Structures are written as SMILES. Compounds without any hit were thinned out: in the full panel of roughly 83,000, 20% have a hit.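 Single-dose data. Exposure time 48 hours. Values below 10 considered active.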 Values without a mark were called inactive. Calls of active or inactive are those of the source.

As to `O=c1c2cccc3c(Nc4c(F)cccc4F)ccc(c32)c2nc3ccccc3n12`, the growth in the experiment on NCI-H23 lung is 85.8%; in the experiment on NCI-H226 lung, 75.1%; in the experiment on NCI-H322M lung, 86.8%; in the experiment with HOP-62 NSCLC, 85.6%; in the experiment on NCI-H460 lung it was 72.7%; with HOP-92 NSCLC it was 64.2%. The growth is 83% with NCI-H522 lung, 82.4% in the experiment with A549/ATCC NSCLC, 100% in the experiment with 786-0 renal and 84.9% in the experiment with COLO 205 colon.

Turning to `Oc1ccc(Nc2nccc(-c3ccc4ccccc4c3)n2)cc1`, the growth with NCI-H23 lung was 30.7%; in the experiment with NCI-H226 lung, 60.9%; in the experiment on NCI-H322M lung, 44.4%; with HOP-62 NSCLC it was 36.9%; with NCI-H460 lung, 14.8%; in the experiment on HOP-92 NSCLC, 89.5%. The growth in the experiment on NCI-H522 lung was 30.9%; in the experiment with A549/ATCC NSCLC, 14.1%; with 786-0 renal, 40.1%; in the experiment on COLO 205 colon, 98%.

As to `CSc1nc2sc3c(c2c(=O)n1-c1ccc(C(C)C)cc1)CCC(=O)C3`, the growth with NCI-H23 lung is -1.79% (active); in the experiment on NCI-H226 lung, 65.6%; in the experiment on NCI-H322M lung, 31.6%; in the experiment with HOP-62 NSCLC it was 15.2%; in the experiment on NCI-H460 lung it was 1.54% (active); with HOP-92 NSCLC, -18.2% (active). Further, the growth with NCI-H522 lung is -75.3% (active); in the experiment on A549/ATCC NSCLC, 67.9%; in the experiment with 786-0 renal, 18.7%; with COLO 205 colon, -67.7% (active).

`OCCNCCNc1c2ccccc2nc2ccccc12`: the growth in the experiment on NCI-H23 lung was 64.8%; in the experiment on NCI-H226 lung it was 58.3%; in the experiment on NCI-H322M lung it was 52.7%; in the experiment with HOP-62 NSCLC it was 60.7%; with NCI-H460 lung, 54.6%; in the experiment with HOP-92 NSCLC, 81.1%. Further, the growth in the experiment on NCI-H522 lung was 41.6%; with A549/ATCC NSCLC, 98.2%; with 786-0 renal, 84.9%; in the experiment with COLO 205 colon, 47.9%.

As to `CCCCCn1cnc2c(=S)nc[nH]c21`, the growth with NCI-H23 lung is 102%; with NCI-H226 lung, 110%; with NCI-H322M lung it was 121%; with HOP-62 NSCLC it was 110%; with NCI-H460 lung, 98.5%; with HOP-92 NSCLC, 101%. Moreover, the growth in the experiment with NCI-H522 lung is 90%; with A549/ATCC NSCLC, 118%; in the experiment with 786-0 renal it was 106%; in the experiment with COLO 205 colon, 105%.

For `COc1ccc2nc3cc(Cl)ccc3c(N3CCN(c4nccc(NCc5ccccc5)n4)CC3)c2c1`, the growth with NCI-H23 lung is 73.2%; with NCI-H226 lung, 96.4%; in the experiment on NCI-H322M lung, 89.4%; with HOP-62 NSCLC, 35.9%; in the experiment on NCI-H460 lung it was 89.9%; in the experiment with HOP-92 NSCLC, 69.1%. For the same compound, the growth was -0.14% (active) in the experiment on NCI-H522 lung, 78.3% in the experiment with A549/ATCC NSCLC, 79% in the experiment on 786-0 renal and 82.1% with COLO 205 colon.

With `C=C1CCC2C3(C)COC(c4cccc(Cl)c4)OC3CCC2(C)C1/C=C/C1=CCOC1=O` (stereo not given), the growth in the experiment on NCI-H23 lung is 38.2%; in the experiment with NCI-H226 lung it was 61%; in the experiment on NCI-H322M lung it was 90.2%; in the experiment on HOP-62 NSCLC it was 76.7%; in the experiment on NCI-H460 lung, 36.2%; in the experiment on HOP-92 NSCLC, 98.2%. The growth is 57.8% in the experiment on NCI-H522 lung, 58.4% in the experiment on A549/ATCC NSCLC, 65.9% in the experiment on 786-0 renal and 106% with COLO 205 colon.

Take `Cc1nn(-c2ccccc2)c2nc(C)n(-c3ccc(Br)cc3)c(=O)c12`: the growth in the experiment on NCI-H23 lung is 16%; in the experiment with NCI-H226 lung it was 49%; with NCI-H322M lung, 51.3%; in the experiment with HOP-62 NSCLC it was 35.1%; with NCI-H460 lung, 7.92% (active); in the experiment with HOP-92 NSCLC, 56.3%. Further, the growth in the experiment on NCI-H522 lung was -14.1% (active); with A549/ATCC NSCLC, 21.3%; with 786-0 renal, 43.3%; in the experiment on COLO 205 colon, 1.32% (active).

Regarding `O=C(/C=C\c1cccc([N+](=O)[O-])c1)c1ccccc1`, the growth in the experiment with NCI-H23 lung is 81.3%; with NCI-H226 lung, 70.3%; in the experiment with NCI-H322M lung, 96.1%; with HOP-62 NSCLC it was 90.8%; in the experiment with NCI-H460 lung it was 87.7%; in the experiment on HOP-92 NSCLC, -27% (active). Besides, the growth in the experiment with NCI-H522 lung is -5.55% (active); in the experiment on A549/ATCC NSCLC, 92.9%; with 786-0 renal, 13.2%; with COLO 205 colon it was -71% (active).

With `C[C@H](CCC(=O)O)[C@H]1CC[C@H]2[C@@H]3CC[C@@H]4/C(=C\c5ccco5)C(=O)/C(=C\c5ccco5)C[C@]4(C)[C@H]3CC[C@]12C`, the growth in the experiment with NCI-H23 lung is 70.4%; in the experiment with NCI-H226 lung, 89.2%; in the experiment with NCI-H322M lung it was 95.6%; with HOP-62 NSCLC it was 116%; in the experiment with NCI-H460 lung it was 81.9%; with HOP-92 NSCLC it was 106%. Moreover, the growth with NCI-H522 lung is 37.3%; with A549/ATCC NSCLC it was 72.1%; with 786-0 renal it was 91%; in the experiment on COLO 205 colon, 87.3%.

With `O=[N+]([O-])c1cccc(-c2nc3sccn3c2-c2ccnc(NCCCNS(=O)(=O)c3ccc(F)cc3)n2)c1`, the growth in the experiment on NCI-H23 lung is -7.3% (active); in the experiment with NCI-H226 lung, -3.92% (active); in the experiment on NCI-H322M lung it was 26.8%; in the experiment on HOP-62 NSCLC, 12.5%; in the experiment with NCI-H460 lung, 10.5%; in the experiment on HOP-92 NSCLC, 46.2%. Further, the growth was 0.116% (active) in the experiment with NCI-H522 lung, 9.67% (active) with A549/ATCC NSCLC, 44.2% in the experiment on 786-0 renal and 4.52% (active) with COLO 205 colon.

As for `COc1ccc(N(Cc2cc(OC)c(OC)c(OC)c2)C2OC(=O)c3ccccc32)cc1` (stereo not given), the growth in the experiment on NCI-H23 lung was 36.7%; in the experiment on NCI-H226 lung it was 67.2%; in the experiment with NCI-H322M lung, 52.4%; in the experiment on HOP-62 NSCLC, 28.1%; in the experiment with NCI-H460 lung it was 10.4%; in the experiment on HOP-92 NSCLC, 51.3%. Besides, the growth with NCI-H522 lung was -17.2% (active); in the experiment on A549/ATCC NSCLC it was 23.7%; in the experiment with 786-0 renal, 61.8%; in the experiment on COLO 205 colon, -3.48% (active).

`O=C1Nc2ccccc2/C1=C/C(=N/c1nnc(-c2ccc(Cl)cc2)s1)c1ccccc1`: the growth in the experiment with NCI-H23 lung was 29.1%; in the experiment on NCI-H226 lung it was 84.3%; in the experiment with NCI-H322M lung it was 77%; with HOP-62 NSCLC it was 51.5%; in the experiment with NCI-H460 lung it was 63.7%; in the experiment with HOP-92 NSCLC, 26.3%. Further, the growth in the experiment on NCI-H522 lung is -95.7% (active); in the experiment with A549/ATCC NSCLC, 82.6%; in the experiment with 786-0 renal, -56.9% (active); with COLO 205 colon it was 0.635% (active).
